Measurements published in PubChem BioAssay (Tox21).
Values joined by “and” are separate entries in the source; they are usually repeats but may differ in a detail not shown here. Equal values may be shown once. Some structures have more than one record in an assay (separate samples or runs), and their calls can disagree. Active and inactive are the calls of the source. Unless noted, calls come from the whole dose curve; as a rule, active = well fitted curve in the direction sought with a large enough effect in the repeat runs; inconclusive = weak or mixed curves; inactive = no such curve, though single readings can be large; an effect the other way counts as inactive or inconclusive.

Assays:
[1] = qHTS assay to identify small molecule antagonists of the thyroid receptor (TR) signaling pathway - cell viability counter screen (AID 743064); note: nearly all actives have a fitted effect of over 50% in size; note: potency is the fitted concentration of half-maximal effect
Procedure, shortened: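 Fluorescence from CellTiter-Fluor, added after 23.5 h exposure at 37 °C, reported viability of GH3.TRE-Luc cells co-treated with compound and 1 nM T3. Measured in the same wells as the luciferase TR readout.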

[2] = qHTS assay to identify small molecule antagonists of the thyroid receptor (TR) signaling pathway (AID 743065); note: nearly all actives have a fitted effect of over 55% in size; note: potency is the fitted concentration of half-maximal effect
Procedure, shortened: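 GH3.TRE-Luc rat pituitary cells carrying two TR response elements driving luciferase were plated for 4 h, given compound plus 1 nM T3 (final), and incubated 23.5 h at 37 C. ONE-Glo luminescence measured reporter inhibition; CellTiter-Fluor fluorescence tracked cytotoxicity.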

[3] = system: thyroid hormone receptor (rat, GH3 cells); test: qHTS assay to identify small molecule agonists of the thyroid receptor (TR) signaling pathway (AID 743066; calls by dose curve; note: potency is the fitted concentration of half-maximal effect)
[4] = qHTS assay to identify small molecule antagonists of the estrogen receptor alpha (ER-alpha) signaling pathway - cell viability counter screen (AID 743074; calls by dose curve; note: nearly all actives have a fitted effect of over 45% in size)
Aromatase (Homo sapiens) = Aromatase (Homo sapiens) (UniProt P11511); test: qHTS assay to identify aromatase inhibitors (AID 743083); note: nearly all actives have a fitted effect of over 55% in size; note: potency is the fitted concentration of half-maximal effect
Chain of Aromatase (Homo sapiens) (P11511 whole entry, looked up): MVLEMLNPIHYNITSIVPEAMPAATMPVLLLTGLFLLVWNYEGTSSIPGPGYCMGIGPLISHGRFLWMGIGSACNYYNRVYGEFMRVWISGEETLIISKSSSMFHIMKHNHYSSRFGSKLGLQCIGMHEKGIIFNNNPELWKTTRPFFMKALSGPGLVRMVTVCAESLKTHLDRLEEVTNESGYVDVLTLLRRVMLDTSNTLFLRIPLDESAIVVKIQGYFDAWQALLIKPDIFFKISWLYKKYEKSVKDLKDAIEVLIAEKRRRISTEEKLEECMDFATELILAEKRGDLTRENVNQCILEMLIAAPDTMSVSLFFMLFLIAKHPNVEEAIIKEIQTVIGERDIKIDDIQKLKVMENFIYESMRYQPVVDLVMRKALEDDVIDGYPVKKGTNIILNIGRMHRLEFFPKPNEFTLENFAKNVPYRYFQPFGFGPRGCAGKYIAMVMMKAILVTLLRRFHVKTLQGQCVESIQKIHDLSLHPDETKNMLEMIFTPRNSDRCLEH

[5] = target: Estrogen receptor (Homo sapiens) (UniProt P03372); test: qHTS assay to identify small molecule agonists of the estrogen receptor alpha (ER-alpha) signaling pathway (AID 743075; calls by dose curve; note: potency is the fitted concentration of half-maximal effect)
Chain of Estrogen receptor (Homo sapiens) (P03372 whole entry, looked up): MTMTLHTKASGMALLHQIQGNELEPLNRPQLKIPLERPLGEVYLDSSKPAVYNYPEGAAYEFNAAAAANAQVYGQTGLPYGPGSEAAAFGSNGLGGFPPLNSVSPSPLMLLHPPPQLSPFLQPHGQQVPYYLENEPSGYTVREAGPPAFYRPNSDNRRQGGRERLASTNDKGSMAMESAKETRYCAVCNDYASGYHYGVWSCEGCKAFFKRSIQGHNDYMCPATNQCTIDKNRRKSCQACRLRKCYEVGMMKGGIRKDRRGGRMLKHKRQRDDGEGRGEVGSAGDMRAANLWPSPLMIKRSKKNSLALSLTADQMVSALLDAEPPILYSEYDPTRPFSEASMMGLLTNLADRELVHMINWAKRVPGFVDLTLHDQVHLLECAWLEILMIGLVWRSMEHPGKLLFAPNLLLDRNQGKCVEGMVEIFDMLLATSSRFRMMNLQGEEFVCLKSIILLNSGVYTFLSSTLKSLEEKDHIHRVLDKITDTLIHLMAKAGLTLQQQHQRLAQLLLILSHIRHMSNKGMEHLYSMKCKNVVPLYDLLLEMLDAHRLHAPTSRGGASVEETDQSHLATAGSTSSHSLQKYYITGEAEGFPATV

[6] = target: Estrogen receptor (Homo sapiens) (UniProt P03372); test: qHTS assay to identify small molecule agonists of the estrogen receptor alpha (ER-alpha) signaling pathway using the BG1 cell line (AID 743079); note: nearly all actives have a fitted effect of over 20% in size; note: potency is the fitted concentration of half-maximal effect
[7] = target: Estrogen receptor (Homo sapiens) (UniProt P03372); test: qHTS assay to identify small molecule antagonists of the estrogen receptor alpha (ER-alpha) signaling pathway (AID 743069; active = well fitted curve in the direction sought with a large enough effect in the signal ratio in the repeat runs, not every such curve was filed as active; inconclusive = weak or mixed curves, or effect the other way; inactive = no such curve, though single readings can be large or run the other way; the % refers to the signal ratio; note: potency is the fitted concentration of half-maximal effect)
Procedure, shortened: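 HEK293 cells stably carrying an ER-alpha-UAS-bla beta-lactamase reporter were pre-cultured overnight in 2% charcoal-stripped FBS medium. Test compounds in DMSO were added together with 17beta-estradiol for 18 hr at 37C. Read-out was fluorescence after 2 hr with LiveBLAzer B/G FRET substrate at room temperature.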

[8] = qHTS assay to identify small molecule antagonists of the estrogen receptor alpha (ER-alpha) signaling pathway using the BG1 cell line - cell viability counter screen (AID 743081);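 note: compound given together with 17beta-estradiol as the ER stimulus; nearly all actives have a fitted effect of over 45% in size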; note: potency is the fitted concentration of half-maximal effect
[9] = qHTS assay to identify small molecule antagonists of the estrogen receptor alpha (ER-alpha) signaling pathway using the BG1 cell line (AID 743080; calls by dose curve;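 note: BG1 cells stimulated with 17beta-estradiol alongside compound; nearly all actives have a fitted effect of over 25% in size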; note: potency is the fitted concentration of half-maximal effect)
Procedure, shortened: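 Luminescence from a 4×ERE-luciferase reporter in BG1-Luc-4E2 cells served as read-out. Cells, pre-cultured 5 days in stripped-serum phenol-red-free medium, were exposed to compound with 17beta-estradiol co-stimulation for 21.5 h at 37 C.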

Measured: Potency

CCOC(=O)COc1cc(-c2nn(C)c(OC(F)F)c2Cl)c(F)cc1Cl
inactive: [1] | [2] | [3] | [4] | Aromatase (Homo sapiens)

NS(=O)(=O)C(F)(F)C(F)(F)C(F)(F)C(F)(F)C(F)(F)C(F)(F)C(F)(F)C(F)(F)F
inactive: [3] | [6] | Aromatase (Homo sapiens)
active: [1] 61.1 µM | [2] 61.1 µM | [5] 43.6 µM [inconclusive]

C/C(=C\c1ccccc1)[N+](=O)[O-]
inactive: [5]
active: [1] 13.7 µM | [2] 6.86 µM | [7] 2.45 µM [cytotoxic] | Aromatase (Homo sapiens) 19.3 µM

C=CCN1CC[C@]23c4c5ccc(O)c4O[C@H]2C(=O)CC[C@@]3(O)[C@H]1C5
inactive: [1] | [2] | [3] | [4] | [8] | Aromatase (Homo sapiens)

NCC(CC(=O)O)c1ccc(Cl)cc1 (stereo not given)
inactive: [1] | [2] | [3] | [4] | [8] | Aromatase (Homo sapiens)

C=CC[C@]1(O)CC[C@H]2[C@@H]3CCC4=CC(=O)CCC4=C3C=C[C@@]21C
active: [2] 10.6 µM | [5] 1.69 µM [inconclusive] | [6] 1.33 µM | [9] 29.8 µM
inactive: [1] | [3] | [8]

CC(C)(C)c1cc([N+](=O)[O-])cc([N+](=O)[O-])c1O
active: [1] 8.61 µM | [2] 3.43 µM | [8] 21.6 µM | Aromatase (Homo sapiens) 15.3 µM

O=S1(=O)OC(c2cc(Br)c(O)c(Br)c2)(c2cc(Br)c(O)c(Br)c2)c2ccccc21
active: [1] 49.9 µM | [2] 28.1 µM | [8] 22.3 µM | Aromatase (Homo sapiens) 22.3 µM
inactive: [3] | [5]

O=C1c2ccccc2C(=O)C1C(=O)C(c1ccccc1)c1ccccc1
inactive: [1] | [2] | [3] | [4] | [8] | Aromatase (Homo sapiens)

c1cc2ccc3cccc4ccc(c1)c2c34
not listed: [4] | [7] | [8]
inactive: all other assays above

COC(=O)C(Br)CBr (stereo not given)
not listed: [3]
inactive: all other assays above

CC1C(=O)C[C@]2(C(C)C)C[C@H]12 (stereo not given in full)
inactive: [1] | [2] | [3] | [8] | Aromatase (Homo sapiens)

[CH3][Sn]([CH3])([Cl])[Cl]
inactive: [3] | [4] | [8] | Aromatase (Homo sapiens)
active: [2] 55.4 µM and 68.6 µM
55.4 µM (active) and inactive: [1]

Nc1nc(N)nc(N)n1
inactive: [1] | [2] | [3] | [4] | [8] | Aromatase (Homo sapiens)

O=C1CN=C(c2ccccc2)c2cc(Cl)ccc2N1CC1CC1
inactive: [1] | [3] | [4] | [8] | Aromatase (Homo sapiens)
active: [2] 21.1 µM and 51 µM

CC/C(=N\OC/C=C/Cl)C1=C(O)CC(C2CCOCC2)CC1=O (stereo not given)
inactive: [1] | [2] | [3] | [4] | [8] | Aromatase (Homo sapiens)

COC1=CC(=O)O[C@@H](CCc2ccccc2)C1
inactive: [1] | [2] | [3] | [4] | [8] | Aromatase (Homo sapiens)

C=CC(C)=O
not listed: [2] | [3] | [9]
inactive: all other assays above

Cn1sc(Cl)cc1=O
active: [1] 68.6 µM
not listed: [2] | [9]
inactive: all other assays above

CCOP(=O)(OCC)SCCSCC
not listed: [1] | [6]
inactive: all other assays above

CCOC(=O)[C@]1(c2ccccc2)Oc2ccccc2[C@@H]1N
active: [1] 68.6 µM | [2] 68.6 µM | Aromatase (Homo sapiens) 27.3 µM

O=C(NCc1cccnc1)Nc1ccc([N+](=O)[O-])cc1
active: [2] 68.6 µM
not listed: [1] | [9]
inactive: all other assays above

O=C(O)C(F)(F)C(F)(F)C(F)(F)C(F)(F)C(F)(F)C(F)(F)C(F)(F)C(F)(F)C(F)(F)F
active: [7] 15.5 µM [inhibitor]
not listed: [1]
inactive: all other assays above

O=C1C(=O)c2cccc3cccc1c23
inactive: [1] | [3] | [7] | [5] | [6] | Aromatase (Homo sapiens)

Clc1ccc(C2(Cn3cncn3)CC(Br)CO2)c(Cl)c1 (stereo not given)
active: Aromatase (Homo sapiens) 17.1 µM
inactive: [1] | [3] | [4] | [5] | [8]

CCOP(=S)(OCC)Oc1cc(Cl)c(Br)cc1Cl
inactive: [1] | [4] | [5] | [9] | [8] | Aromatase (Homo sapiens)

CC1(C)CCC(Cc2ccc(Cl)cc2)C1(O)Cn1cncn1 (stereo not given)
inactive: [3] | [4] | [5] | [8]
active: [2] 61.1 µM | [7] 61.6 µM [inconclusive] | [9] 61.1 µM | Aromatase (Homo sapiens) 30.6 µM

NC(=O)C(Cl)(Cl)Cl
active: [6] 68.9 µM
not listed: [2] | [3]
inactive: all other assays above

CC(O)(CS(=O)(=O)c1ccc(F)cc1)C(=O)Nc1ccc(C#N)c(C(F)(F)F)c1 (stereo not given)
active: [9] 29.8 µM
not listed: [2] | [7]
inactive: all other assays above

COP(=S)(Oc1cc(Cl)c(Br)cc1Cl)c1ccccc1 (stereo not given)
active: [2] 61.1 µM
not listed: [1] | Aromatase (Homo sapiens)
inactive: all other assays above

NCCCNCCCN
inactive: [8]
active: [1] 62.1 µM | [2] 62.1 µM | Aromatase (Homo sapiens) 62.1 µM

Cc1ccccc1C(=O)Nc1cccc(OC(C)C)c1
not listed: [2]
inactive: all other assays above

N#Cc1ccc(Cl)cc1
not listed: [2] | [3] | [4]
inactive: all other assays above

C=CC(=O)OC(C)(C)C
inactive: [1] | [4] | [8] | Aromatase (Homo sapiens)

Cc1cc(=O)[nH]o1
not listed: [2] | [3]
inactive: all other assays above

S=C=NCc1ccccc1
inactive: [1] | [4] | [8] | Aromatase (Homo sapiens)

Cl/C=C\C[N+]12CN3CN(CN(C3)C1)C2
not listed: [2] | Aromatase (Homo sapiens)
inactive: all other assays above

ClCCCCBr
inactive: [1] | [4] | [8] | Aromatase (Homo sapiens)

CCn1cc[n+](C)c1
inactive and 49.2 µM (active): [3]
inactive: [1] | [4] | [8]

BrCCCCBr
not listed: [1]
inactive: all other assays above

CCOP(=S)(Oc1ccc([N+](=O)[O-])cc1)c1ccccc1 (stereo not given)
active: [6] 27.3 µM
not listed: [1]
inactive: all other assays above
